Growth data for 14 compounds are collected here from PubChem BioAssay (NCI).

Test systems include DU-145 prostate; K-562 leukemia; MALME-3M melanoma; MDA-MB-231 breast; RXF 393 renal; SF-268 CNS; SF-295 CNS; SF-539 CNS; UACC-257 melanoma; M14 melanoma.
Test in all cases: NCI-60 one-dose screen, 48 h (100 = growth as untreated, 0 = no growth, -100 = all killed)
Conditions in all cases: 10 µM unless noted

The panel holds about 83,000 compounds, 20% with a hit somewhere; the sample as a whole holds those more often.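 Activity criterion: percent growth below 10, measured after cells in 96-well plates were exposed to a single compound concentration for 48 hours.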 Unmarked numbers belong to inactive results. The source made the active and inactive calls.

For `COc1ccc(-c2cc(-c3cc(OC)ccc3OC)nc(SCC(=O)c3ccccc3)c2C#N)cc1`, the growth is 106% with DU-145 prostate; 105% in the assay with K-562 leukemia; 88.9% with MALME-3M melanoma; 94.4% with MDA-MB-231 breast; 97.2% in the assay with RXF 393 renal; 99% in the assay with SF-268 CNS. The growth in the assay with SF-295 CNS is 104%; with SF-539 CNS, 94.8%; in the assay on UACC-257 melanoma it was 101%; with M14 melanoma, 98.1%.

As to `COC(=O)/C=C1\S/C(=N\NS(=O)(=O)c2ccc(C)cc2)N(c2ccccc2)C1=O`, the growth with DU-145 prostate was 105%; in the assay on K-562 leukemia, 84.5%; in the assay on MALME-3M melanoma it was 110%; in the assay on MDA-MB-231 breast, 109%; in the assay with RXF 393 renal it was 111%; in the assay with SF-268 CNS, 98%. Besides, the growth in the assay on SF-295 CNS was 105%; in the assay with SF-539 CNS, 100%; in the assay on UACC-257 melanoma it was 99.5%; in the assay with M14 melanoma, 107%.

Regarding `O=C(c1ccc(Nc2nccc(NCCCCNc3ccnc4cc(Cl)ccc34)n2)cc1)N1CCCCC1`, the growth was 51.6% in the assay with DU-145 prostate; -25.3% (active) with K-562 leukemia; -78.6% (active) with MALME-3M melanoma; -9.32% (active) in the assay on MDA-MB-231 breast; 46.9% with RXF 393 renal; 34.2% in the assay with SF-268 CNS. Besides, the growth was 1.19% (active) with SF-295 CNS, -73.7% (active) with SF-539 CNS, -50.8% (active) in the assay with UACC-257 melanoma and -69% (active) with M14 melanoma.

With `CCCCCCCCCCN(CCCCCCCCCC)CC(=O)c1ccc2cc(Br)c3ccccc3c2c1`, the growth in the assay with DU-145 prostate is 71.7%; in the assay on K-562 leukemia, -46.6% (active); in the assay on MALME-3M melanoma, -78.2% (active); in the assay with MDA-MB-231 breast, 67.1%; with RXF 393 renal, 95.5%; in the assay with SF-268 CNS it was 81%. The growth with SF-295 CNS was 91.8%; in the assay with SF-539 CNS it was 89%; in the assay with UACC-257 melanoma, 87%; with M14 melanoma it was -11.7% (active).

Regarding `Cc1cc(O)c(C2=NN(c3ccc(S(N)(=O)=O)cc3)C(c3ccccc3Cl)C2)cc1Cl` (stereo not given), the growth was 4.85% (active) in the assay on DU-145 prostate; -18% (active) in the assay with K-562 leukemia; 34.9% in the assay with MALME-3M melanoma; 20% with MDA-MB-231 breast; -11.7% (active) in the assay with RXF 393 renal; 11.6% with SF-268 CNS. For the same compound, the growth in the assay with SF-295 CNS is 63%; in the assay with SF-539 CNS, 41.9%; in the assay with UACC-257 melanoma, 65.2%; in the assay with M14 melanoma, -11.9% (active).

Regarding `COc1ccccc1NC(=O)N/C(N)=N/c1nc2ccccc2s1`, the growth in the assay with DU-145 prostate is 19.3%; in the assay with K-562 leukemia it was 12.9%; with MALME-3M melanoma it was 57.6%; in the assay on MDA-MB-231 breast, 48.1%; in the assay with RXF 393 renal, 4.12% (active); in the assay with SF-268 CNS, 49.5%. The growth with SF-295 CNS is 39.2%; in the assay on SF-539 CNS, -31.5% (active); with UACC-257 melanoma it was 75.4%; with M14 melanoma it was 8.17% (active).

For `CC(=O)n1c(-c2ccc(Cl)cc2)nc2c(c1=O)C(c1ccc(Cl)cc1)c1sc3c(Cl)cccc3c1O2` (stereo not given), the growth in the assay on DU-145 prostate was 2.09% (active); in the assay with K-562 leukemia, -0.184% (active); in the assay with MALME-3M melanoma it was 51.8%; in the assay with MDA-MB-231 breast it was -28.8% (active); in the assay on RXF 393 renal, -25.4% (active); with SF-268 CNS it was -0.0873% (active). Besides, the growth was -20% (active) in the assay with SF-295 CNS, -63.2% (active) in the assay on SF-539 CNS, 21.3% in the assay on UACC-257 melanoma and -39.3% (active) in the assay with M14 melanoma.

With `O=S(=O)(NCCCNc1cc(-c2c(-c3cccc(O)c3)nc3sccn23)ccn1)c1cccc(Cl)c1`, the growth in the assay on DU-145 prostate is 55.9%; with K-562 leukemia, 25.4%; with MALME-3M melanoma, 48.2%; in the assay on MDA-MB-231 breast, 73.6%; in the assay on RXF 393 renal, 41.1%; with SF-268 CNS it was 44.3%. Moreover, the growth was 49.3% with SF-295 CNS, 77.4% in the assay with SF-539 CNS, 68.4% with UACC-257 melanoma and 41.7% with M14 melanoma.

For `Cc1cccc(NC(=O)N/C(N)=N/c2nc(C)c(C)s2)c1`, the growth with DU-145 prostate is 71.6%; in the assay with K-562 leukemia it was 10.7%; in the assay on MALME-3M melanoma, 58.5%; with MDA-MB-231 breast, 65.2%; with RXF 393 renal it was 78.2%; in the assay with SF-268 CNS, 75.1%. Moreover, the growth in the assay on SF-295 CNS is 48.6%; in the assay on SF-539 CNS, 56.7%; in the assay with UACC-257 melanoma, 62.2%; in the assay with M14 melanoma, 28.1%.

With `COC(=O)[C@]12CC[C@@H](C)[C@H](C)[C@@H]1C1=CC[C@@H]3[C@@]4(C)C(C=O)=C[C@@](C)(COS(C)(=O)=O)[C@@H]4C(=O)C[C@@]3(C)[C@]1(C)CC2`, the growth with DU-145 prostate is 41.2%; in the assay on K-562 leukemia, 21.3%; with MALME-3M melanoma, 83.6%; with MDA-MB-231 breast it was 37.2%; in the assay with RXF 393 renal it was 73.8%; in the assay with SF-268 CNS, 40.2%. The growth was 37.3% in the assay on SF-295 CNS, 65.7% in the assay on SF-539 CNS, 52.6% in the assay on UACC-257 melanoma and 36.8% in the assay with M14 melanoma.

Turning to `Cc1cc(NCc2cc(Nc3ccnc4cc(Cl)ccc34)ccc2F)nc(Cl)n1`, the growth is 60% in the assay on DU-145 prostate; 19.8% in the assay with K-562 leukemia; 76.8% in the assay with MALME-3M melanoma; 43.5% in the assay with MDA-MB-231 breast; 62.9% with RXF 393 renal; 72.2% in the assay on SF-268 CNS. Moreover, the growth with SF-295 CNS was 34.2%; in the assay with SF-539 CNS, 73.3%; in the assay with UACC-257 melanoma, 35.7%; with M14 melanoma, 38.7%.

On to `CCCCCCCCCCCCCCCCCCOc1ccccc1CC(=O)OCCC[N+](C)(C)C`, for which the growth in the assay with DU-145 prostate was 60.5%; in the assay with K-562 leukemia, 37.4%; with MALME-3M melanoma it was 52.7%; in the assay with MDA-MB-231 breast, 45.9%; with RXF 393 renal, -18.2% (active); with SF-268 CNS it was 53.2%. For the same compound, the growth is 75.4% with SF-295 CNS, 52.1% in the assay with SF-539 CNS, 84.7% in the assay with UACC-257 melanoma and 46.3% in the assay on M14 melanoma.

In the case of `Cn1cc(-c2csc(-c3ccccc3)n2)c2cccnc21`, the growth is -61.4% [100 µM] (active) with DU-145 prostate; 1.43% [100 µM] (active) in the assay on K-562 leukemia; -44.2% [100 µM] (active) in the assay on MALME-3M melanoma; -42.7% [100 µM] (active) in the assay with MDA-MB-231 breast; -37.4% [100 µM] (active) in the assay with RXF 393 renal; -18.3% [100 µM] (active) with SF-268 CNS. For the same compound, the growth in the assay with SF-295 CNS is -47.2% [100 µM] (active); in the assay on SF-539 CNS, -71% [100 µM] (active); in the assay with UACC-257 melanoma it was -27.7% [100 µM] (active); in the assay with M14 melanoma, -76.6% [100 µM] (active).

Consider `C=CCn1c(C)nc2cc(Nc3nc(Cl)nc4ccccc34)ccc21`, for which the growth with DU-145 prostate was 105%; in the assay with K-562 leukemia, 74.8%; in the assay on MALME-3M melanoma, 122%; with MDA-MB-231 breast, 89.9%; in the assay with RXF 393 renal it was 87.4%; in the assay with SF-268 CNS it was 89.9%. Also, the growth in the assay on SF-295 CNS is 84.8%; with SF-539 CNS it was 97.4%; in the assay with UACC-257 melanoma, 102%; in the assay with M14 melanoma it was 110%.
